TDP1 cell CPT – qHTS for Inhibitors of human tyrosyl-DNA phosphodiesterase 1 (TDP1): qHTS in cells in presence of CPT; chicken DT40 Tdp1-/-;hTDP1 cells + 20 nM CPT, ATP luminescence, 48 h; Potency, µM (titrated, usually from 46.2 µM), actives largely listed as inhibitors; hit rate 12% among 420,000; further: nearly all actives have a fitted effect of over 55% in size
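Cell growth measured by CellTiter-Glo luminescence after a minimum 48 h, 37 C compound exposure with 20 nM CPT in Tdp1-knockout DT40 cells stably expressing hTDP1, seeded 400/well; qHTS titration format.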
TDP1 inh – qHTS Assay for Inhibitors of Tyrosyl-DNA Phosphodiesterase (TDP1); Tyrosyl-DNA phosphodiesterase 1 (Homo sapiens), Q9NUW8; Potency, µM (highest dose often 130 µM), most hits filed as inhibitors; recombinant TDP1, AlphaScreen DNA substrate cleavage; hit rate 0.28% among 350,000; further: nearly all actives have a fitted effect of over 40% in size
Target sequence (Q9NUW8 whole entry, looked up): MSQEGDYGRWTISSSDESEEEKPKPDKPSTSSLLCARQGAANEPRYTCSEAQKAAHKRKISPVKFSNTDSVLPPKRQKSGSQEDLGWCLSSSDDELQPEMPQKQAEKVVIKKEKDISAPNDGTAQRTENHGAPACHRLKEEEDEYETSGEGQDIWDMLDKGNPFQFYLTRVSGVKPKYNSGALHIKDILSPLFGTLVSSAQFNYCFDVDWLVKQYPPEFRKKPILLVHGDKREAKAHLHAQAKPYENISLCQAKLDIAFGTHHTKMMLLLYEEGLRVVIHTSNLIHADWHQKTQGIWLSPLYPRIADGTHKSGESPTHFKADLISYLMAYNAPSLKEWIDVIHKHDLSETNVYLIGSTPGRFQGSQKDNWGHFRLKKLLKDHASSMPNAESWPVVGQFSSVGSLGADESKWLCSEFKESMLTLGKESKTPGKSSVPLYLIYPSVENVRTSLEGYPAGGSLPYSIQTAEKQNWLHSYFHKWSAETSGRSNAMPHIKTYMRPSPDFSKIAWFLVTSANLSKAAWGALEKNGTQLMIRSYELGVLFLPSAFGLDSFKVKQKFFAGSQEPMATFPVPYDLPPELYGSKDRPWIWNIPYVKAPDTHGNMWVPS
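AlphaScreen read-out: signal falls as enzyme removes the 3' tyrosine-FITC from a 5'-biotinylated DNA oligo (15 nM, 5 min, RT). Enzyme was E. coli-made recombinant Tdp1 at 1 nM, exposed to compound for 15 min beforehand; beads 10 ug/ml, 10 min.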
CtBP-E1A blk – qHTS Assay for Inhibitors of the CtBP/E1A Interaction. AlphaScreen GST-E1A/His-CtBP binding, 1536-well; stronger effect = lower value. activity change, % (test concentration not listed). hit rate 0.49% among 340,000. AID 651724, 2012; in the data active means activity change below about -65%; inconclusive means mostly about -30% to -63%
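Homogeneous bead-based format: GST-tagged E1A captured on glutathione donor beads, His-tagged CtBP on nickel acceptor beads; compounds precede bead addition by 2 h at 37 °C.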
Six1-Eya2 blk – qHTS Assay for Inhibitors of the Six1/Eya2 Interaction; Homeobox protein SIX1 (Homo sapiens) + Protein phosphatase EYA2 (Homo sapiens), …; AlphaScreen GST-Six1/His-Eya2 binding, biochemical; stronger effect = lower value; activity change, % (no concentration beside the values); hit rate 0.56% among 360,000; AID 651725, 2012; in the data active means activity change below about -65%; inconclusive means mostly about -30% to -63%
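Six1/Eya2 binding was read as AlphaScreen signal after compounds were pinned into GST-Six1 plus His-tagged Eya2 (5X stock 250/500 nM) in pH 8.0 Tris/NaCl/TCEP buffer, beads added, then incubated 1 h, 37 C, dark.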
IL-1B inflam inh – qHTS for Inhibitors of Inflammasome Signaling: IL-1-beta AlphaLISA Primary Screen; THP-1 LPS/ATP IL-1B secretion, AlphaLISA, 16 h; stronger effect = lower value; activity change, % at 57.5 µM; hit rate 4.7% among 360,000; AID 743279, 2014; in the data active means activity change below about -50%; inconclusive means mostly about -30% to -49%
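THP-1 cells pretreated 1 hr with compounds (up to 57.5 uM final), then stimulated with LPS (250 ng/mL final) plus ATP (1.25 mM final); secreted IL-1B measured by AlphaLISA after 16 hr, decreased signal indicating inhibition.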
TDP1 cell noCPT – qHTS for Inhibitors of human tyrosyl-DNA phosphodiesterase 1 (TDP1): qHTS in cells in absence of CPT | DT40 Tdp1-/- hTDP1 cells, no CPT, ATP luminescence, 48 h | Potency, µM (doses to about 46.2 µM), most hits filed as inhibitors | hit rate 15% among 420,000; further: nearly all actives have a fitted effect of over 55% in size
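Chicken DT40 Tdp1-/- cells stably complemented with human TDP1 were seeded at 400 cells/well with DMSO in place of 20 nM camptothecin. After compound pinning, cells grew at least 48 hr at 37 °C; viability read by CellTiter-Glo luminescence.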
Large screens that a line does not name were inactive. Shown are actives, neighbours in structure and some others; about 18% of the full set was active somewhere. Unless noted, the call rests on the fitted dose curve; in most records, active means well fitted curve in the direction sought with a large enough effect; inconclusive means small, poorly fitted or top-dose-only effect, or another doubt; inactive means no such curve, though single readings can be large; an effect the other way counts as inactive or inconclusive.

Nc1ncnc2c1ccn2[C@H]1CN(Cc2ccc3c(c2)OCO3)C[C@@H](COC(=O)c2ccccc2)O1	TDP1 cell CPT inconclusive, TDP1 cell noCPT inconclusive (no result: TDP1 inh)
COc1ccc(CCNC(=O)CNC(=O)c2ccc3c(c2)OCO3)cc1OC	none
CC(C)C[C@H]1CNC(=S)N1C[C@H]1CCCN1C[C@H](Cc1ccccc1)N1C[C@H](Cc2ccc(O)cc2)N(CCc2ccccc2)C1=S	TDP1 cell CPT 23µM, TDP1 cell noCPT 13µM (no result: TDP1 inh)
Cc1cccc(NC(=O)c2ccccn2)c1C	TDP1 cell CPT inconclusive, TDP1 cell noCPT inconclusive
CCOc1ccc(C2=Nn3c(nnc3-c3ccccc3OC)SC2)cc1	TDP1 cell CPT 0.21µM, TDP1 cell noCPT 0.18µM
Cc1cccc(C)c1Nc1c(-c2ccccc2F)nc2cccc(C)n12	TDP1 cell CPT 10.3µM (no result: CtBP-E1A blk, Six1-Eya2 blk, IL-1B inflam inh)
COc1ccc(Cl)cc1NC(=O)COC(=O)Cc1cccs1	none
O=C1c2ccccc2CCC12N=NCC2c1ccccc1 (stereo not drawn)	none
O=c1[nH]c(C2CCN(S(=O)(=O)c3ccc([N+](=O)[O-])cc3)CC2)nc2c1nnn2Cc1ccccc1	TDP1 cell CPT inconclusive, TDP1 cell noCPT inconclusive (no result: TDP1 inh)
O=C(Cc1ccc(S(=O)(=O)N2CCOCC2)s1)N1CCN(S(=O)(=O)c2ccc(Cl)cc2)CC1	TDP1 cell CPT 23.1µM, IL-1B inflam inh inconclusive, TDP1 cell noCPT 23.1µM
Cc1ccc(C)c(NC(=O)N2CCN(C(=O)c3nsc4ccccc34)CC2)c1	TDP1 cell CPT inconclusive, TDP1 cell noCPT 18.4µM (no result: CtBP-E1A blk, Six1-Eya2 blk, IL-1B inflam inh)
COc1cccc(CNc2nc3ccc(NC(C)=O)cc3s2)c1	none (no result: TDP1 inh)
COc1ccc(S(=O)(=O)N2CCOCC2)cc1NC(=O)Cc1cccs1	none
CCn1c(SCC(=O)N2CCCCCC2)nc2ccccc2c1=O	TDP1 cell CPT 20.6µM, TDP1 cell noCPT inconclusive
Cc1nnc(N/N=C/c2cccc(C(F)(F)F)c2)n1N	CtBP-E1A blk inconclusive, Six1-Eya2 blk inconclusive (no result: TDP1 inh)
CCc1nc2c(OCCOc3ccc(F)cc3)cccn2c1N(C)C(=O)c1cccs1	TDP1 cell CPT 18µM, TDP1 cell noCPT 10µM (no result: TDP1 inh)
CCCCN(CCCC)CP(=O)(c1ccccc1)c1ccccc1	TDP1 cell CPT 16µM, TDP1 cell noCPT 15µM
COc1ccccc1NC(=O)Cc1coc2cc(C)ccc12	TDP1 cell noCPT inconclusive
CCCN1/C(=C(/C#N)C2=NS(=O)(=O)c3ccccc32)N(C)c2ccccc21	none
O=C1OC(c2ccccc2)=N/C1=C/c1cccc(OC(=O)c2cccs2)c1	IL-1B inflam inh -52 (no result: TDP1 inh)
CC(=O)Oc1ccccc1Cn1c(C)c(C(=O)NCc2cccc([N+](=O)[O-])c2)sc1=O	TDP1 cell CPT inconclusive, Six1-Eya2 blk inconclusive, TDP1 cell noCPT 21µM (no result: TDP1 inh)
CCOC(=O)C1(Cc2cccc(OC)c2)CCN(Cc2cnc(SC)nc2)CC1	TDP1 cell noCPT inconclusive
CN(C)C(CNC(=O)c1ccc2ccccc2n1)c1ccccc1 (stereo not drawn)	TDP1 cell CPT inconclusive, TDP1 cell noCPT 18.4µM
O=C(CSc1nc2ccccc2c(=O)n1Cc1ccco1)N1CCCCCC1	TDP1 cell CPT 20.6µM, IL-1B inflam inh inconclusive, TDP1 cell noCPT inconclusive
Cc1cccc(C)c1N(CC(=O)NC1CCCCC1)C(=O)c1csnn1	none
Cc1ccc(-n2cc(C(=O)Oc3cccc(C)c3)c3ccccc3c2=O)cc1	none (no result: CtBP-E1A blk, Six1-Eya2 blk, IL-1B inflam inh)
COc1ccc2nc(NC(=O)c3nc(S(=O)(=O)Cc4ccc(C)cc4)ncc3Cl)sc2c1	TDP1 cell CPT 1.6µM, TDP1 cell noCPT 2.3µM (no result: CtBP-E1A blk, Six1-Eya2 blk, IL-1B inflam inh)
O=C(c1ccc(C(F)(F)F)cc1)N1CCC(=O)N(C(COCc2ccc(C(F)(F)F)cc2)Cc2ccccc2)CC1 (stereo not drawn)	TDP1 cell CPT inconclusive, IL-1B inflam inh -82, TDP1 cell noCPT 18µM
